Data on five molecules can be found in PubChem BioAssay (EPA / NIEHS).

Inconclusive results are not listed. The source made the active and inactive calls. How the source made its calls, unless noted: active means hit-call score of the fitted dose curve at least 0.9, where 1 is the maximum; inconclusive means response in the unintended direction; inactive means score below 0.9.

Test [1] concerns the target THRB (gene 7068) (UniProt P10828). The test is described as follows: TOX21_TRB_BLA_Agonist_Followup_ratio: Tox21 Thyroid Hormone Receptor beta Agonism Beta-lactamase (BLA) Follow-Up Assay, Ratio (AID 2283954). The method, boiled down:
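Human TRβ LBD–GAL4 DBD fusion in GeneBLAzer UAS-bla HEK293T cells; 11 concentrations in triplicate, 18 h at 37°C/5% CO2, T3 as agonist control. CCF4-AM substrate 2 h at room temperature; 460:530 nm ratio fitted for gain of signal versus DMSO.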

The nature of test [2]: TOX21_TRB_BLA_Agonist_Followup_viability: Viability Assessment in the Tox21 Thyroid Hormone Receptor beta Agonism Beta-lactamase (BLA) Follow-Up Assay (AID 2283956). The method, boiled down:
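TRb-bla HEK293T cells (GAL4-DBD/human TRb LBD) in 2% charcoal-stripped FBS medium were exposed 18 h at 37C to 11 concentrations in triplicate. CellTiter-Glo ATP luminescence was read after 30 min at room temperature, with bidirectional fitting against DMSO.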

Test [3] has as its target THRB (gene 7068) (UniProt P10828). The test is described as follows: TOX21_TRB_COA_Agonist_Followup_ratio: Tox21 Thyroid Hormone Receptor beta Agonism through Coactivator Recruitment Follow-Up Assay, Ratio (AID 2283963; active means hit-call score of the fitted dose curve at least 0.9, where 1 is the maximum; inactive means score below 0.9). Put shortly: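 Cell-free TR-FRET coactivator recruitment: GST-tagged TRβ LBD (5.0 nM) with 0.10% BSA incubated with compound, then fluorescein-SRC-2 peptide (200 nM) and Tb-anti-GST antibody (2 nM) added. 520:495 nm ratio normalized to DMSO (0%) and T3 (100%).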

The target in test [4] is Retinoic acid receptor RXR-alpha (Homo sapiens) (UniProt P19793). Nature of the test: TOX21_TR_RXR_BLA_Agonist_Followup_ratio: Tox21 Thyroid Hormone Receptor beta Retinoid X Receptor alpha (RXRa) Agonism Beta-lactamase (BLA) Follow-Up Assay, Ratio (AID 2283968). The method, boiled down:
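This follow-up tests whether responses seen in the TR GH3 luciferase agonist screen are specific, using a GAL4-driven beta-lactamase reporter for RXRa in HEK293T cells. Compound exposure lasts 16 h; signal is the cleaved/uncleaved substrate ratio.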

Test [5] can be described thus: TOX21_TR_RXR_BLA_Agonist_Followup_viability: Viability Assessment in the Tox21 Thyroid Hormone Receptor beta Retinoid X Receptor alpha (RXRa) Agonism Beta-lactamase (BLA) Follow-Up Assay (AID 2283970). The method, boiled down:
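In qHTS format, RXRa-bla HEK293T cells (2,500/well) received compound for 16h. ATP content was then measured with CellTiter-Glo, and responses were fitted bidirectionally relative to DMSO controls.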

Test [6] can be described thus: CCTE_Harrill_HTTr_Viability_DMEM_6hr: (Pilot) CCTE's 6-hour Cell Viability Assessment for the High-Throughput Transcriptomics (HTTr) Platform, in MCF-7 cells cultured in DMEM + 10% fetal bovine serum, Harrill Lab (AID 2283973; active means hit-call score of the fitted dose curve at least 0.9, where 1 is the maximum; inactive means score below 0.9). The source says: (§1) This is a cell-based assay that evaluates cell viability using high content imaging to evaluate membrane integrity using propidium iodide dye exclusion in a 384 well format.One of seven assay components measured from the CCTE_Harrill_HTTr_Viability assay. This was part of a pilot experiment. This is a cell-based assay that evaluates cell viability in MCF-7 cells cultured in DMEM + 10% fetal bovine serum. High content imaging is used to evaluate membrane integrity using propidium iodide dye exclusion. Measurements are taken at 6 hours after chemical dosing in 384-well format.The assay component endpoint CCTE_Harrill_HTTr_Viability_DMEM_6hr was analyzed with bidirectional fitting relation to DMSO as the negative control and baseline of activity. Using a type of viability reporter to understand changes in cytotoxicity, gain-of-signal activity can be used to evaluate membrane integrity using propidium iodide dye exclusion. To generalize the intended target to other relatable targets, this assay endpoint is annotated to cell cycle, where the subfamily is cytotoxicity.
Chemicals were tested in MCF7 cells in an eight point dilution series with a six hour exposure duration.

The nature of test [7]: CCTE_Harrill_HTTr_Viability_DMEM_12hr: (Pilot) CCTE's 12-hour Cell Viability Assessment for the High-Throughput Transcriptomics (HTTr) Platform, in MCF-7 cells cultured in DMEM + 10% fetal bovine serum, Harrill Lab (AID 2283974; active means hit-call score of the fitted dose curve at least 0.9, where 1 is the maximum; inactive means score below 0.9).
Excerpt: as §1, with “12” for “6”, “CCTE_Harrill_HTTr_Viability_DMEM_12hr” for “CCTE_Harrill_HTTr_Viability_DMEM_6hr”
Chemicals were tested in MCF7 cells in an eight point dilution series with a twelve hour exposure duration.

A short description of test [8]: CCTE_Harrill_HTTr_Viability_DMEM_24hr: (Pilot) CCTE's 24-hour Cell Viability Assessment for the High-Throughput Transcriptomics (HTTr) Platform, in MCF-7 cells cultured in DMEM + 10% fetal bovine serum, Harrill Lab (AID 2283975; active means hit-call score of the fitted dose curve at least 0.9, where 1 is the maximum; inactive means score below 0.9). Put shortly:
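MCF-7 cells in DMEM with 10% FBS exposed for 24 hours to an eight-point dilution series. Membrane integrity by propidium iodide exclusion with high content imaging; bidirectional fit against DMSO.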

Test [9] can be described thus: CCTE_Harrill_HTTr_Viability_PRF_DMEM_6hr: (Pilot) CCTE's 6-hour Cell Viability Assessment for the High-Throughput Transcriptomics (HTTr) Platform, in MCF-7 cells cultured phenol red-free DMEM + 10% charcoal-stripped fetal bovine serum, Harrill Lab (AID 2283976; active means hit-call score of the fitted dose curve at least 0.9, where 1 is the maximum; inactive means score below 0.9). The method, boiled down: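 MCF-7 cells in phenol red-free DMEM with 10% charcoal-stripped FBS exposed 6 hours to an eight-point dilution series. Propidium iodide exclusion imaged; curves fitted bidirectionally against DMSO.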

The nature of test [10]: CCTE_Harrill_HTTr_Viability_PRF_DMEM_12hr: (Pilot) CCTE's 12-hour Cell Viability Assessment for the High-Throughput Transcriptomics (HTTr) Platform, in MCF-7 cells cultured in phenol red-free DMEM + 10% charcoal-stripped fetal bovine serum, Harrill Lab (AID 2283977; active means hit-call score of the fitted dose curve at least 0.9, where 1 is the maximum; inactive means score below 0.9). The method, boiled down: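 MCF-7 cells in phenol red-free DMEM with 10% charcoal-stripped FBS exposed 12 hours to an eight-point dilution series. Viability assessed by high-content imaging of propidium iodide exclusion; bidirectional fit versus DMSO.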

THRB (gene 7068), sequence (P10828 whole entry, looked up, the tested form may be a part): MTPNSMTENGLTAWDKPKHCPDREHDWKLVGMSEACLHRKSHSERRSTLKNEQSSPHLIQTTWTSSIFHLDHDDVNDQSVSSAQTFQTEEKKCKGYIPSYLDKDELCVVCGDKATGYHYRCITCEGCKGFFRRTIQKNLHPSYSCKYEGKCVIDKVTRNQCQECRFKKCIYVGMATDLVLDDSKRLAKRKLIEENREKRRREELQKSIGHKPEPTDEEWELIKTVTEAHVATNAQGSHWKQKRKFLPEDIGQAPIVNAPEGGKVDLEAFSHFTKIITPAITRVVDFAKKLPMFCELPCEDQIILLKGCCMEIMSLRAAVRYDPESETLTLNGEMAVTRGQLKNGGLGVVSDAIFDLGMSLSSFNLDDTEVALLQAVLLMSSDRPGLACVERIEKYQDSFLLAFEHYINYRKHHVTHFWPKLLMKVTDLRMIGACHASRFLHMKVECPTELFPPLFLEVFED
Retinoic acid receptor RXR-alpha (Homo sapiens), sequence (P19793 whole entry, looked up, the tested form may be a part): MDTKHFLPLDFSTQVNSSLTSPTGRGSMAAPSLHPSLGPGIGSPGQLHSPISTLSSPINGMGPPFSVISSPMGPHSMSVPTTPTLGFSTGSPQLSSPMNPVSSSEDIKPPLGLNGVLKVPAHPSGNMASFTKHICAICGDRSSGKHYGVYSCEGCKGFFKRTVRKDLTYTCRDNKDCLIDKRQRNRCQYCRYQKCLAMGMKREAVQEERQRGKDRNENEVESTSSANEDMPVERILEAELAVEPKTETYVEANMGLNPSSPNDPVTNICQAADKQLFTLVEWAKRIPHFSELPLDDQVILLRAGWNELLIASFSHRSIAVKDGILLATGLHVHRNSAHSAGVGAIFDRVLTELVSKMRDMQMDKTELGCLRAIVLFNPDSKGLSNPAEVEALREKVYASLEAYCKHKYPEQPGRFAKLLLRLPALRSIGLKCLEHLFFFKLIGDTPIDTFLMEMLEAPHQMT

One may read the AC50 as the midpoint of the concentration-response curve, whichever way the signal moves. Consider `C=C(C)C(=O)[O][Sn]([CH2]CCC)([CH2]CCC)[CH2]CCC`, for which the AC50 was 68.3 µM (active) with THRB (gene 7068) [1], 7.08 µM (active) in test [2], 0.116 µM (active) in [4] and 15.1 µM (active) in test [5]. In addition, in the test with THRB (gene 7068) [3], the outcome was inactive.

`NNC(=S)NN`: the result (in the test with THRB (gene 7068) [3]; in test [4]; in test [5]) was inactive.

In the case of `CC(C)(c1ccccc1)c1ccc(O)c(C(C)(C)c2ccccc2)c1`, the result (with THRB (gene 7068) [1]; in test [2]; with THRB (gene 7068) [3]; in [5]) was inactive.

Turning to `CC(C)(OO)c1ccccc1`, the call (in [2]; with THRB (gene 7068) [3]; in test [4]; in [5]) was inactive.

As for `C[C@@H]1C[C@@H]([C@H](O)CC2CC(=O)NC(=O)C2)C(=O)[C@@H](C)C1`, the result in test [6], in test [7], in test [9] and in test [10] was inactive. The concentration at half-maximal activity (AC50) in test [8] is 7.82 µM (active).
